Several values for one entry are separate records, joined by “and”; a condition that tells them apart may be missing. Equal entries are not always repeated. Among all 5,500 compounds or so, about 2,000 (36%) were called active. About 18% were inconclusive and are not listed. Rule as the data show it: active = normalized growth mostly below about 0.91 (no sharp cut-off); inconclusive = no clear call, values can overlap the other calls; inactive = mostly above about 0.92. The list shows a part of the results.
Test: chemical genetic growth profiling, strain panel (AID 1159580);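 also: tested at 20 µM; growth read once vehicle control cultures reached saturation at 30 °C; 1 = growth at the plate median or of vehicle wells; lower values mean less growth of the strain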
Conditions: S. cerevisiae deletion strains, growth OD

Measured: normalized growth

NC(N)=Nc1nc(CSCCC(N)=NS(N)(=O)=O)cs1
inactive: locus YAL013W, strain DEP1, stronger effect = lower value 1 | locus YAL021C, strain ccr4, stronger effect = lower value 0.996 | locus YAL026C, strain drs2, stronger effect = lower value 0.995 | locus YAL030W, strain snc1, stronger effect = lower value 0.982 | locus YAL040C, strain CLN3, stronger effect = lower value 0.997 | locus YBL061C, strain skt5, stronger effect = lower value 0.978 | locus YBR009C, strain hhf1, stronger effect = lower value 1.01 | locus YBR021W, strain FUR4, stronger effect = lower value 0.996 | locus YBR023C, strain chs3, stronger effect = lower value 0.997 | locus YBR171W, strain sec66, stronger effect = lower value 0.958 | locus YBR229C, strain ROT2, stronger effect = lower value 1 | locus YBR231C, strain swc5, stronger effect = lower value 0.959 | locus YBR279W, strain paf1, stronger effect = lower value 0.997 | locus YCL011C, strain gbp2, stronger effect = lower value 0.993 | locus YCL016C, strain dcc1, stronger effect = lower value 0.992 | locus YCL029C, strain bik1, stronger effect = lower value 1.02 | locus YCL061C, strain MRC1 (second series), stronger effect = lower value 1.01 | locus YCL069W, strain vba3, stronger effect = lower value 0.991 | locus YCR088W, strain abp1, stronger effect = lower value 0.978 | locus YDL005C, strain med2, stronger effect = lower value 0.974 | locus YDL035C, strain GPR1, stronger effect = lower value 1 | locus YDL040C, strain nat1, stronger effect = lower value 0.969 | locus YDL074C, strain BRE1, stronger effect = lower value 1.03 | locus YDL101C, strain DUN1, stronger effect = lower value 1.01 | locus YDL134C, strain PPH21, stronger effect = lower value 1.01 | locus YDL185W, strain tfp1, stronger effect = lower value 1.01 | locus YDL192W, strain arf1, stronger effect = lower value 1.01 | locus YDR001C, strain nth1, stronger effect = lower value 0.972 | locus YDR069C, strain doa4, stronger effect = lower value 0.968 | locus YDR101C, strain arx1, stronger effect = lower value 1.01 | locus YDR137W, strain rgp1, stronger effect = lower value 1 | locus YDR150W, strain NUM1, stronger effect = lower value 0.996 | locus YDR159W, strain sac3, stronger effect = lower value 0.986 | locus YDR162C, strain NBP2, stronger effect = lower value 1.01 | locus YDR195W, strain ref2 0.969 | locus YDR297W, strain sur2, stronger effect = lower value 0.997 | locus YDR318W, strain mcm21, stronger effect = lower value 1.02 | locus YDR334W, strain swr1, stronger effect = lower value 0.967 | locus YDR335W, strain msn5, stronger effect = lower value 0.968 | locus YDR363W, strain ESC2, stronger effect = lower value 0.999 | locus YDR388W, stronger effect = lower value 1.01 | locus YDR392W, strain spt3, stronger effect = lower value 1.02 | locus YDR502C, strain sam2, stronger effect = lower value 1 | locus YEL003W, strain gim4, stronger effect = lower value 0.983 | locus YEL037C, strain rad23, stronger effect = lower value 0.975 | locus YEL061C, strain CIN8 (second series), stronger effect = lower value 0.992 | locus YEL061C, strain CIN8, stronger effect = lower value 1.01 | locus YER002W, strain NOP16, stronger effect = lower value 1 | locus YER015W, strain faa2, stronger effect = lower value 0.986 | locus YER016W, strain bim1, stronger effect = lower value 1.01 | locus YER110C, stronger effect = lower value 1.01 | locus YER111C, strain swi4, stronger effect = lower value 0.991 | locus YER155C, strain BEM2 (second series), stronger effect = lower value 0.988 | locus YER155C, strain BEM2, stronger effect = lower value 1 | locus YER167W, strain BCK2, stronger effect = lower value 1.01 | locus YFR010W, strain ubp6, stronger effect = lower value 1 | locus YGL078C, strain dbp3, stronger effect = lower value 1 | locus YGL086W, strain mad1, stronger effect = lower value 0.996 | locus YGL167C, strain pmr1, stronger effect = lower value 0.961 | locus YGL173C, strain kem1, stronger effect = lower value 0.976 | locus YGL227W, strain vid30, stronger effect = lower value 0.964 | locus YGL240W, strain doc1, stronger effect = lower value 0.973 | locus YGL248W, strain PDE1, stronger effect = lower value 0.985 | locus YGL253W, strain hxk2, stronger effect = lower value 0.991 | locus YGR078C, strain PAC10, stronger effect = lower value 1.03 | locus YGR229C, strain SMI1, stronger effect = lower value 0.989 and 0.992 | locus YGR252W, strain gcn5, stronger effect = lower value 0.993 | locus YHR013C, strain ard1, stronger effect = lower value 1.01 | locus YHR027C, strain rpn1, stronger effect = lower value 0.993 | locus YHR030C, strain SLT2, stronger effect = lower value 1.01 and 0.989 | locus YHR079C, strain IRE1 (second series), stronger effect = lower value 1.01 | locus YHR079C, strain IRE1, stronger effect = lower value 0.972 | locus YHR094C, strain hxt1, stronger effect = lower value 1.01 | locus YHR129C, strain ARP1, stronger effect = lower value 1.01 | locus YHR142W, strain chs7, stronger effect = lower value 0.959 | locus YHR200W, strain rpn10, stronger effect = lower value 1.01 | locus YIL066C, strain RNR3, stronger effect = lower value 1.01 | locus YIL073C, strain SPO22, stronger effect = lower value 1.04 | locus YIL125W, strain kgd1, stronger effect = lower value 1 | locus YIR030C, strain dcg1, stronger effect = lower value 1.01 | locus YJL092W, strain hpr5, stronger effect = lower value 0.987 | locus YJL095W, strain BCK1 (second series), stronger effect = lower value 0.993 | locus YJL095W, strain BCK1, stronger effect = lower value 1.04 and 0.984 | locus YJL115W, strain asf1, stronger effect = lower value 0.983 | locus YJL129C, strain trk1, stronger effect = lower value 0.944 | locus YJL134W, strain LCB3, stronger effect = lower value 1 | locus YJL154C, strain vps35, stronger effect = lower value 0.983 | locus YJL164C, strain tpk1, stronger effect = lower value 1.01 | locus YJL166W, strain qcr8, stronger effect = lower value 0.981 | locus YJL168C, strain set2, stronger effect = lower value 1.01 | locus YJL187C, strain SWE1 (second series), stronger effect = lower value 1.02 | locus YJL187C, strain SWE1, stronger effect = lower value 0.984 | locus YJR043C, strain POL32, stronger effect = lower value 1.01 | locus YJR066W, strain TOR1, stronger effect = lower value 0.921 | locus YJR075W, strain HOC1, stronger effect = lower value 1.01

From PubChem BioAssay AID1159580 (chemical genetic matrix, 2015)
